Experimental data from PubChem BioAssay (NCATS).
Inconclusive results are not listed. Calls of active or inactive are those of the source. Calls come from the whole dose curve; as a rule, active = well fitted curve in the direction sought with a large enough effect; inconclusive = small, poorly fitted or top-dose-only effect, or another doubt; inactive = no such curve, though single readings can be large; an effect the other way counts as inactive or inconclusive.

Legend:
CRL-7250 = normal cell line; test: Cytotoxic Profiling of Annotated Libraries Using Quantitative High-Throughput Screening (AID 1296008); conditions: Five cell lines viability, CellTiter-Glo ATP luminescence, 48-72 h; max response: active compounds read low; note: nearly all actives have a fitted effect of over 60% in size; for max response: % is set by controls: 0 for no effect and ±100 for the full control effect
Outline: (§1)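 Compounds were pin-transferred onto cells and incubated 48 or 72 hr at 37 degree Celsius, 95% humidity. CellTiter-Glo was added, plates sat 10 min at room temperature, then ATP-coupled luminescence was imaged as the viability read-out.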

HEK293 = test: as above; conditions: Five cell lines viability, CellTiter-Glo ATP luminescence, 48-72 h; max response: active compounds read low
Outline: as §1

HaCat [1] = test: as above; conditions: Five cell lines viability, CellTiter-Glo ATP luminescence, 48-72 h; max response: active compounds read low
Outline: as §1

KB-3-1 = test: as above; conditions: Five cell lines viability, CellTiter-Glo ATP luminescence, 48-72 h; max response: active compounds read low
Outline: as §1

NIH3T3 = test: as above; conditions: Five cell lines viability, CellTiter-Glo ATP luminescence, 48-72 h; max response: active compounds read low
Outline: as §1

HACAT [2] = test: qHTS assay to identify novel small-molecules to repurpose for Merkel cell carcinoma treatment (AID 1296009); conditions: MCC and control cell lines, CellTiter-Glo viability, 72 h; at 44.8 µM (top of the series) unless noted; note: nearly all actives have a fitted effect of over 60% in size
Outline: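 Luminescence from CellTiter-Glo, read 10 min after addition at room temperature, reported viability following a 72 hr, 37 degree celsius treatment with NPC or MIPE compounds in titration; values normalized to plate controls.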

C33A = test: Primary qHTS to identify gynecologic anti-cancer compounds using libraries of approved drugs and bioactive compounds (AID 1345084); conditions: Gynecologic cancer cell panel viability, ATPlite luminescence, 48 h; series mostly up to 57.5 µM; note: % is set by controls: 0 for no effect and ±100 for the full control effect; nearly all actives have a fitted effect of over 55% in size
Outline: (§2)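 Cell viability after 48 h drug treatment, ATPlite luminescence readout; five doses.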

CAOV3 = test: as above; conditions: Gynecologic cancer cell panel viability, ATPlite luminescence, 48 h; series mostly up to 57.5 µM
Outline: as §2

CASKI = test: as above; conditions: Gynecologic cancer cell panel viability, ATPlite luminescence, 48 h; series mostly up to 57.5 µM
Outline: as §2

Es-2 = test: as above; conditions: Gynecologic cancer cell panel viability, ATPlite luminescence, 48 h; series mostly up to 57.5 µM
Outline: as §2

HeLa = test: as above; conditions: Gynecologic cancer cell panel viability, ATPlite luminescence, 48 h; series mostly up to 57.5 µM
Outline: as §2

Hek293T = test: as above; conditions: Gynecologic cancer cell panel viability, ATPlite luminescence, 48 h, control line for the selectivity index; series mostly up to 57.5 µM
Outline: as §2

JEG-3 = test: as above; conditions: Gynecologic cancer cell panel viability, ATPlite luminescence, 48 h; series mostly up to 57.5 µM
Outline: as §2

Cc1cn(C[C@H](N)C(=O)O)c(=O)n(Cc2ccsc2C(=O)O)c1=O
inactive: max response (CRL-7250) -3.54% | max response (HEK293) -7.52% | outcome (HaCat [1]) | outcome (KB-3-1) | max response (NIH3T3) 4.32% | outcome (HACAT [2]) | Potency (C33A) | Potency (CAOV3) | outcome (CASKI) | Potency (Es-2) | Potency (HeLa) | Potency (Hek293T) | Potency (JEG-3)

C[C@]12CC[C@@H]3c4ccc(O)cc4CC[C@H]3[C@@H]1C[C@@H](O[C@@H]1O[C@H](C(=O)O)[C@@H](O)[C@H](O)[C@H]1O)[C@@H]2O
inactive: max response (CRL-7250) 2.29% | max response (HEK293) -7.39% | outcome (HaCat [1]) | max response (KB-3-1) 4.13% | max response (NIH3T3) -7.98% | outcome (HACAT [2]) | Potency (C33A) | Potency (CAOV3) | outcome (CASKI) | Potency (Es-2) | Potency (HeLa) | Potency (Hek293T) | Potency (JEG-3)

CC(=O)OC[C@]12[C@H](OC(C)=O)[C@H](OC(=O)c3ccccc3)[C@@H]3[C@@H](OC(C)=O)[C@]1(OC3(C)C)[C@H](C)C[C@H](OC(=O)c1ccccc1)[C@@H]2OC(=O)c1ccccc1
inactive: outcome (CRL-7250) | max response (HEK293) -0.732% | outcome (HaCat [1]) | max response (KB-3-1) -5.99% | max response (NIH3T3) -7.63% | outcome (HACAT [2]) inactive [at 17.4 µM] | Potency (C33A) | Potency (CAOV3) | outcome (CASKI) | Potency (Es-2) | Potency (HeLa) | Potency (Hek293T) | Potency (JEG-3)

CC(C)(O)/C=C/C(=O)[C@](C)(O)[C@H]1[C@H](O)C[C@@]2(C)[C@@H]3CC=C4[C@@H](C=C(O[C@@H]5O[C@H](CO)[C@@H](O)[C@H](O)[C@H]5O)C(=O)C4(C)C)[C@]3(C)C(=O)C[C@]12C
inactive: max response (CRL-7250) -3.34% | max response (HEK293) -7.75% | outcome (HaCat [1]) | max response (KB-3-1) 0.874% | max response (NIH3T3) 1.79% | outcome (HACAT [2]) inactive [at 17.4 µM] | Potency (C33A) | Potency (CAOV3) | outcome (CASKI) | Potency (Es-2) | Potency (HeLa) | Potency (Hek293T) | Potency (JEG-3)

O=C(/C=C/c1ccc(O)cc1)OC[C@@]1(O)C=C[C@@H]2C(C(=O)O)=CO[C@@H](O[C@@H]3O[C@H](CO)[C@@H](O)[C@H](O)[C@H]3O)[C@@H]21
inactive: max response (CRL-7250) -3.16% | max response (HEK293) -5.68% | outcome (HaCat [1]) | outcome (KB-3-1) | max response (NIH3T3) 2.82% | outcome (HACAT [2]) inactive [at 17.4 µM] | Potency (C33A) | Potency (CAOV3) | outcome (CASKI) | Potency (Es-2) | Potency (HeLa) | Potency (Hek293T) | Potency (JEG-3)

CCC(C)C(=O)O[C@H]1[C@@H](O[C@H]2O[C@H](CO)[C@@H](O)[C@H](O)[C@H]2O)O[C@H](CO)[C@@H](O)[C@@H]1O (some centres not stated)
inactive: max response (CRL-7250) -1.24% | max response (HEK293) -6.33% | outcome (HaCat [1]) | max response (KB-3-1) -0.199% | max response (NIH3T3) 2.16% | outcome (HACAT [2]) inactive [at 17.4 µM] | Potency (C33A) | Potency (CAOV3) | outcome (CASKI) | Potency (Es-2) | Potency (HeLa) | Potency (Hek293T) | Potency (JEG-3)

C=C1C2(C)CC3C4(C)C=CC(=O)OC(C)(C)C4CCC3(C)C1(C(=O)OC)C(=O)C(C)(O)C2=O (configuration not stated)
inactive: max response (CRL-7250) -7.15% | max response (HEK293) -101% | outcome (HaCat [1]) | outcome (KB-3-1) | outcome (NIH3T3) | outcome (HACAT [2]) inactive [at 17.4 µM] | Potency (C33A) | Potency (CAOV3) | outcome (CASKI) | Potency (Es-2) | Potency (HeLa) | Potency (Hek293T) | Potency (JEG-3)

COC(=O)C(CC1(OC(=O)C(C)C)c2ccccc2N2C(=O)C(C)(C)N(O)C21)n1cnc2ccccc2c1=O (configuration not stated)
inactive: max response (CRL-7250) -11.1% | max response (HEK293) -9.23% | outcome (HaCat [1]) | max response (KB-3-1) 5.72% | max response (NIH3T3) -14.6% | outcome (HACAT [2]) inactive [at 17.4 µM] | Potency (C33A) | Potency (CAOV3) | outcome (CASKI) | Potency (Es-2) | Potency (HeLa) | Potency (Hek293T) | Potency (JEG-3)

C=C1CC[C@@H]2[C@](C)(CO)[C@H](O[C@@H]3O[C@H](CO)[C@@H](O)[C@H](O)[C@H]3O)CC[C@@]2(C)[C@@H]1C/C=C1/C(=O)OC[C@H]1O
inactive: max response (CRL-7250) -3.97% | max response (HEK293) -5.74% | outcome (HaCat [1]) | max response (KB-3-1) -0.713% | max response (NIH3T3) -0.313% | outcome (HACAT [2]) inactive [at 17.4 µM] | Potency (C33A) | Potency (CAOV3) | outcome (CASKI) | Potency (Es-2) | Potency (HeLa) | Potency (Hek293T) | Potency (JEG-3)
